Experimental data reported in PubChem BioAssay (NCI).
The panel holds about 79,000 compounds, 15% with a hit somewhere; the sample as a whole holds those more often. The source made the active and inactive calls. Rule as the data show it: active = growth inhibition above about 70%; inactive = the rest.

Assay: NCI Yeast Anticancer Drug Screen. Data for the mec2-1 strain (AID 157)
Conditions: S. cerevisiae mec2-1 strain, at 50.0 µM, stronger effect = higher value
Outline: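 Strain: mec2-1 (DNA repair/cell cycle alteration). Compound exposure, then growth measured; inhibition expressed relative to vehicle.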

Row | SMILES | growth inhibition
1 | NC(=S)N/N=C\c1nccc2c(N)cccc12 | 76.7% (active)
2 | Oc1cc(Cl)ccc1Cc1ccc(Cl)cc1O | 99.7% (active)
3 | CCCCCCCCCCCC(=O)OC(C)C(=O)NCCCC (configuration not stated) | 13.6% (inactive)
4 | CCC(=O)c1cc([N+](=O)[O-])c(Br)s1 | 99.6% (active)
5 | OC(Cc1cc(CC(O)(C(F)(F)F)C(F)(F)F)nc(CC(O)(C(F)(F)F)C(F)(F)F)c1)(C(F)(F)F)C(F)(F)F | 99.5% (active)

Assay: NCI Yeast Anticancer Drug Screen. Data for the sgs1 mgt1 strain (AID 161);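 also: 0% = growth of cultures given vehicle only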
Conditions: S. cerevisiae sgs1 mgt1 strain, at 5.0 µM (retest, dose inferred, filed as 0.5), stronger effect = higher value
Outline: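 Genetically altered yeast, compound exposure, growth inhibition relative to vehicle.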

Row | SMILES | growth inhibition
6 | COC(=O)c1nc(=S)[nH]c(C(=O)OC)c1C(=O)c1ccc(Cl)c(Cl)c1 | 7% (inactive)
7 | NC(=Nc1nc(-c2ccccn2)cc2ccccc12)c1ccccn1 | 64% (inactive)
8 | Cc1nc(Sc2nc3ccc([N+](=O)[O-])cc3s2)sc1C | -2% (inactive)
9 | NC(=S)Nc1ccc2c(c1)Cc1ccccc1-2 | 2% (inactive)
10 | CN(C)CCN(C)CC(C)(C)C(=O)/C=C/c1ccc(Cl)c(Cl)c1 | 6% (inactive)
11 | CCCCCCCCCCCCCCCc1ccc(C(=O)C[n+]2ccccc2)cc1 | 44% (inactive)
12 | O=C(CCl)N(c1ccccc1)c1ccccc1 | 1% (inactive)
13 | CCOC(=O)C1=C(C(=O)c2ccccc2)C(c2cccc([N+](=O)[O-])c2)C(C(=O)c2ccccc2)=C(C(=O)OCC)N1 | 21% (inactive)
14 | CCN1CCCC(Nc2cc(C)nc(/N=C(/N)Nc3ccc(Cl)c(Cl)c3)n2)C1 (configuration not stated) | 48% (inactive)
15 | CCc1cnc2ccccc2c1/C=C/c1ccc(N(C)C)cc1 | 4% (inactive)
16 | O=[N+]([O-])c1ccc2c(c1)Cc1ccccc1-2 | 8% (inactive)
17 | Fc1ccc(NCCS)cc1 | -18% (inactive)
